{"source": "PubChem BioAssay AID588458", "about": "(Sanford-Burnham Center for Chemical Genomics, 2011)", "note": "Hit rate of the full screen: of about 360,000 compounds, about 3,000 (0.83%) were called active. Cut-off read from the data, not from the text of the source: active = inhibition above about 50%; inactive = the rest. This excerpt belongs to a sample that is enriched for actives."}
{"biological_target": "DNA (cytosine-5)-methyltransferase 1 (Homo sapiens) (UniProt P26358)", "sequence (P26358 504-1616 limits assumed)": "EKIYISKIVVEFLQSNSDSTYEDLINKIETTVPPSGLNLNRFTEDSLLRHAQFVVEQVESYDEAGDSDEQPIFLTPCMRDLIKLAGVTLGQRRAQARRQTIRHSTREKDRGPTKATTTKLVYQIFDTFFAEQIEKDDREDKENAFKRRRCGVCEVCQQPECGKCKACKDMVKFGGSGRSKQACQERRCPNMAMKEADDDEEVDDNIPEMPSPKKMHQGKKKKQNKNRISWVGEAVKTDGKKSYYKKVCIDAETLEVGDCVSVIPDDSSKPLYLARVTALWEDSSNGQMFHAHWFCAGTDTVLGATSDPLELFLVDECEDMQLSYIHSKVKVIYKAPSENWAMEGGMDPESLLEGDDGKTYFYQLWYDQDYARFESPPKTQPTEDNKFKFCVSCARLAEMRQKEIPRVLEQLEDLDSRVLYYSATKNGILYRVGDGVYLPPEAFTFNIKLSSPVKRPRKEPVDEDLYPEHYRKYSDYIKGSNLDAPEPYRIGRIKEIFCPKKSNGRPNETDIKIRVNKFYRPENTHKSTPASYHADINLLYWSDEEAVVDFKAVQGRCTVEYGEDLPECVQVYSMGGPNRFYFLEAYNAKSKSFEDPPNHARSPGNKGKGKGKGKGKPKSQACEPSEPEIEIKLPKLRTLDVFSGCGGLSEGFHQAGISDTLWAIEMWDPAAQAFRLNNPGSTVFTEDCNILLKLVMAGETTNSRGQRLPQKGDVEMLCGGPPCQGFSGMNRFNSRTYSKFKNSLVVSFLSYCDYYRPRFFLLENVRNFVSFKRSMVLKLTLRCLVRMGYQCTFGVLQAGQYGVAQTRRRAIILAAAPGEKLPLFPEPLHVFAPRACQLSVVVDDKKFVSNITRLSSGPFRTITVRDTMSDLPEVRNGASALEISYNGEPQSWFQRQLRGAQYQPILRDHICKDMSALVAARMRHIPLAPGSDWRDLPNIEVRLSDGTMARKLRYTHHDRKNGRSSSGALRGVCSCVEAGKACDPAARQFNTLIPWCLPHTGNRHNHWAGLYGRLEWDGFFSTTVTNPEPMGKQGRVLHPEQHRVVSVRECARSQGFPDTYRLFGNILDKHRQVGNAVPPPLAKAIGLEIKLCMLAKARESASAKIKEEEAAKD", "test": "inhibition of DNA methyltransferase DNMT1 – biochemical, molecular beacon, fluorescence, HinP1I cleavage, uHTS, primary screen (AID 588458)", "conditions": "at 10 µM, active compounds read high"}
{"smiles": "C/C(=N\\Nc1ccc(S(N)(=O)=O)cc1[N+](=O)[O-])c1cccs1", "inhibition (reported as % activation of signal)": "51% (active)"}
{"smiles": "Cc1ccccc1-n1cc(CNC(=O)C2CCC(=O)N(C3CC3)C2)cn1", "note": "(stereo not given)", "inhibition (reported as % activation of signal)": "0.34% (inactive)"}
{"smiles": "CC(C)(C)NC(=O)C(c1ccncc1)N(C(=O)CNC(=O)c1ccco1)c1ccc2c(c1)OCO2", "note": "(stereo not given)", "inhibition (reported as % activation of signal)": "-1.68% (inactive)"}
{"smiles": "NC(c1ccccc1)c1csc(NC(=O)Nc2cccc(C(F)(F)F)c2)n1", "note": "(stereo not given)", "inhibition (reported as % activation of signal)": "-22.9% (inactive)"}
{"smiles": "O=C(c1cccnc1)N(c1cc2sc(=O)oc2c2ccccc12)S(=O)(=O)c1ccccc1", "inhibition (reported as % activation of signal)": "-12.2% (inactive)"}
{"smiles": "CCc1ccccc1NC(=O)CN(C)C(=O)c1cc(C2CC2)nn1-c1ccccc1", "inhibition (reported as % activation of signal)": "-2.35% (inactive)"}
{"smiles": "COc1cccc(/C=C2\\SC(=N)N(c3ccc(F)cc3)C2=O)c1", "inhibition (reported as % activation of signal)": "29.4% (inactive)"}
{"smiles": "COCCn1cnnc1SCC(=O)Nc1cccc(S(=O)(=O)N2CCCCC2)c1", "inhibition (reported as % activation of signal)": "-1.49% (inactive)"}
{"smiles": "COc1ccc(/C=C2\\SC(=N)N(c3ccc(F)cc3)C2=O)cc1", "inhibition (reported as % activation of signal)": "59% (active)"}
{"smiles": "O=C(OCC(=O)N1CCCC1=O)c1cc(S(=O)(=O)N2CCOCC2)ccc1Cl", "inhibition (reported as % activation of signal)": "0.37% (inactive)"}
{"smiles": "CN(CCOc1ccccc1)C(=O)c1cc(-c2ccco2)nc2ccccc12", "inhibition (reported as % activation of signal)": "72.3% (active)"}
{"smiles": "CCc1ccc(NC(=O)CS(=O)CC(=O)N2CCN(c3ccccc3F)CC2)cc1", "note": "(stereo not given)", "inhibition (reported as % activation of signal)": "1.59% (inactive)"}
{"smiles": "CCC(C)Cn1c(O)cc2nn(-c3nc4ccccc4s3)c(=O)c-2c1C", "note": "(stereo not given)", "inhibition (reported as % activation of signal)": "52.2% (active)"}
{"smiles": "N#Cc1ccccc1CN1C(=O)S/C(=C/c2cccn2-c2cccc(C(=O)O)c2)C1=O", "inhibition (reported as % activation of signal)": "102% (active)"}
{"smiles": "O=C(CN1C(=O)c2cccc3cccc1c23)Nc1ccccc1", "inhibition (reported as % activation of signal)": "6.37% (inactive)"}
{"smiles": "CCOc1ccccc1-n1c(SCC(=O)N2CCCC2)nnc1-c1ccoc1C", "inhibition (reported as % activation of signal)": "7.56% (inactive)"}
{"smiles": "O=C(Nc1ccc(N2CCN(C(=O)C3CC3)CC2)cc1)c1cccs1", "inhibition (reported as % activation of signal)": "-1.58% (inactive)"}
{"smiles": "O=C(NC1(C(F)(F)F)NC(=O)N(Cc2cccnc2)C1=O)c1ccccc1Cl", "note": "(stereo not given)", "inhibition (reported as % activation of signal)": "5.41% (inactive)"}
{"smiles": "CC(C)c1ccc(Nc2nnc(SCC(=O)c3nnc(-c4ccccc4)o3)s2)cc1", "inhibition (reported as % activation of signal)": "79.2% (active)"}
{"smiles": "Cn1cc(C2OC(=O)c3ccccc32)c2ccccc21", "note": "(stereo not given)", "inhibition (reported as % activation of signal)": "1.23% (inactive)"}
{"smiles": "CCOC(=O)C1CCCN(C(=O)c2ccc(C)c(F)c2)CC1", "note": "(stereo not given)", "inhibition (reported as % activation of signal)": "1.76% (inactive)"}
{"smiles": "O=C(c1ccc(F)cc1)c1cn(Cc2ccc(F)cc2)c2cc3c(cc2c1=O)OCCO3", "inhibition (reported as % activation of signal)": "-8.26% (inactive)"}
{"smiles": "CCOc1ccccc1C1NC(=O)NC(C)=C1C(=O)OCc1ccco1", "note": "(stereo not given)", "inhibition (reported as % activation of signal)": "-2.52% (inactive)"}
{"smiles": "Cc1cc(C)n2nc(C(=O)N(C)C(c3ccccc3)c3ccccc3)nc2n1", "inhibition (reported as % activation of signal)": "2.32% (inactive)"}
{"smiles": "O=C(COc1ccccc1)Nc1ccc(F)cc1", "inhibition (reported as % activation of signal)": "2.46% (inactive)"}
{"smiles": "O=C(N/N=C/c1cccc(OC(=O)c2ccc([N+](=O)[O-])cc2)c1)c1cccnc1", "inhibition (reported as % activation of signal)": "2.43% (inactive)"}
{"smiles": "C=CC[C@@H](CC(=O)N[C@H](CO)Cc1ccccc1)C(=O)N[C@@H](COC(=O)[C@@H](CC=C)Cc1ccc(F)cc1)Cc1c[nH]c2ccccc12", "inhibition (reported as % activation of signal)": "63.8% (active)"}
{"smiles": "CCC(=O)Nc1ccc(C(=O)NNC(=O)c2ccc(Cl)cc2)cc1", "inhibition (reported as % activation of signal)": "-1.31% (inactive)"}
{"smiles": "O=C(NNC(=O)c1ccc(Cl)nc1)c1ccc(Br)cc1", "inhibition (reported as % activation of signal)": "5.15% (inactive)"}
{"smiles": "Cc1ccccc1-n1cc(CNC(=O)CC2C(=O)NCCN2C/C=C/c2ccccc2)cn1", "note": "(stereo not given)", "inhibition (reported as % activation of signal)": "68.2% (active)"}
{"smiles": "O=C(COC(=O)c1cc(=O)[nH]c2ccccc12)Nc1nc(-c2cccc(Br)c2)cs1", "inhibition (reported as % activation of signal)": "-21.4% (inactive)"}
{"smiles": "CCN(C(=O)CSc1nnc2ccccn12)C1CCS(=O)(=O)C1", "note": "(stereo not given)", "inhibition (reported as % activation of signal)": "3.22% (inactive)"}
{"smiles": "COc1ccc(S(=O)(=O)N2CCC(C(=O)NCCC(=O)NCCc3cccc(F)c3)CC2)cc1", "inhibition (reported as % activation of signal)": "2% (inactive)"}
{"smiles": "ON=C1/C(=N\\O)CC2(C/C1=N/O)OCCO2", "inhibition (reported as % activation of signal)": "12.4% (inactive)"}
{"smiles": "O=C(COC(=O)c1ccccc1)Nc1ccccc1Sc1ccccc1", "inhibition (reported as % activation of signal)": "0.84% (inactive)"}
{"smiles": "COc1ccc(NC(=O)CCC(=O)Nc2cc(OC)c(NC(=O)c3ccco3)cc2OC)c(OC)c1", "inhibition (reported as % activation of signal)": "-1.01% (inactive)"}
{"smiles": "CCN(CC(=O)NCC(=O)Nc1cccc(C)c1C)Cc1ccccc1", "inhibition (reported as % activation of signal)": "0.32% (inactive)"}
{"smiles": "CCc1nc(SCC(=O)Nc2ccccc2OC)n[nH]1", "inhibition (reported as % activation of signal)": "0.12% (inactive)"}
{"smiles": "CC(=O)[C@@]12O[C@@H]1C[C@H]1[C@@H]3CC[C@H]4C[C@@H](O)CC[C@]4(C)[C@H]3CC[C@@]12C", "inhibition (reported as % activation of signal)": "1% (inactive)"}
{"smiles": "CCCC(C(=O)NCc1ccco1)N(C(=O)CNS(=O)(=O)c1ccccc1)C1CCCC1", "note": "(stereo not given)", "inhibition (reported as % activation of signal)": "0.13% (inactive)"}
{"smiles": "O=C(COc1ccc(Cl)cc1)Nc1ccccc1CO", "inhibition (reported as % activation of signal)": "0.96% (inactive)"}
{"smiles": "CC(Oc1ccc(Cl)cc1Cl)C(=O)/C=C/N(C)C", "note": "(stereo not given)", "inhibition (reported as % activation of signal)": "1.08% (inactive)"}
{"smiles": "CCCC/C=C/c1cccc2nncn12", "inhibition (reported as % activation of signal)": "5.75% (inactive)"}
{"smiles": "CC(=O)Nc1ccc(SCC(=O)NC(=O)c2ccc(Cl)cc2)cc1", "inhibition (reported as % activation of signal)": "69.8% (active)"}
{"smiles": "O=C(CN1CCN(S(=O)(=O)c2cccc(Cl)c2)CC1)N1CCCCC1", "inhibition (reported as % activation of signal)": "-1.19% (inactive)"}
